Results from PubChem BioAssay (Tox21).
Inconclusive results are not listed. A call without a number means that no potency is given here. Calls of active or inactive are those of the source. The call rests on the fitted dose curve.

molecular target: Peroxisome proliferator-activated receptor gamma (Homo sapiens) (UniProt P37231); assay: qHTS assay to identify small molecule antagonists of the peroxisome proliferator-activated receptor gamma (PPARg) signaling pathway (AID 743191); settings: HEK293H PPARg-UAS-bla, beta-lactamase ratio, antagonist, 17 h; series mostly up to 62.6 µM; further: nearly all actives have a fitted effect of over 30% in size
Sequence (P37231 whole entry, looked up): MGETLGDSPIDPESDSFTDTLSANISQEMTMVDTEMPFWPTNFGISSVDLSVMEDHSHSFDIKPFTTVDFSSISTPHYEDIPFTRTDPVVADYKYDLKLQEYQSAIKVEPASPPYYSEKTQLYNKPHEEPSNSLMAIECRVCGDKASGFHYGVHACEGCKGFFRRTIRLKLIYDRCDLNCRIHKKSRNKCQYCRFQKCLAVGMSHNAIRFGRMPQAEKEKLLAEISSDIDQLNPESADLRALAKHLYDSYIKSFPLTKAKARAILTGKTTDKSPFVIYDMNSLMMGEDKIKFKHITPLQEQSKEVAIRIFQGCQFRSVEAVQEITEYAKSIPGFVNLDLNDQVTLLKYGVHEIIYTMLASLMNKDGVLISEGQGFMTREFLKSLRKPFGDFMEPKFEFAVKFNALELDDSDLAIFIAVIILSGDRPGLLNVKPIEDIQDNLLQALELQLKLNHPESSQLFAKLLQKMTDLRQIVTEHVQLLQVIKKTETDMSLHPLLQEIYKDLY
Excerpt: U.S. Tox21 Program National Center for Advancing Translational Sciences [NCATS] NIH Chemical Genomics Center [NCGC] U.S. Environmental Protection Agency [EPA] National Institutes of Environmental Health Sciences [NIEHS] National Toxicology Program [NTP] U.S. Food and Drug Administration [FDA] Tox21 Assay Overview: The peroxisome proliferator-activated receptors (PPARs) are lipid-activated transcription factors of the nuclear receptor superfamily with three distinct subtypes namely PPAR alpha, PPAR delta (also called PPAR beta) and PPAR gamma (PPARg). All these subtypes heterodimerize with Retinoid X receptor (RXR) and these heterodimers regulate transcription of various genes. PPAR-gamma receptor (glitazone receptor) is involved in the regulation of glucose and lipid metabolism. To identify the compounds that inhibit PPAR-gamma signaling, GeneBLAzer PPAR gamma UAS-bla HEK293H cell line (Invitrogen, Carlsbad, CA, USA) containing a beta-lactamase reporter gene under control of an Upstream Activator Sequence (UAS) was used to screen the Tox21 compound library.
Tox21 Assay Protocol Summary: PPARg-bla cells were dispensed at 3000 cells/6uL/well in 1536-well black wall/clear bottom plates using a Multidrop Combi (Thermo Fisher Scientific, Waltham, MA) dispenser. After the assay plates were incubated at 37C and 5% CO2 for 5 h, 23 nL of compounds dissolved in DMSO, positive controls or DMSO only was transferred to the assay plate by a Pintool station (Kalypsys, San Diego, CA). The assay plates were incubated at 37C for 17 h. After 1 uL of LiveBLAzerTM B/G FRET substrate was added using a Bioraptr Flying Reagent Dispenser (FRD) workstation (Beckman Coulter, Indianapolis, IN, USA), the plates were incubated at room temperature for 1 h, and fluorescence intensity was measured by an Envision plate reader (PerkinElmer, Shelton, CT).
Potency means the concentration at half of the fitted maximal effect.

Row | Structure (SMILES) | Potency | ratio activity, negative = inhibition
1 | CCN(CCCCOC(=O)c1ccc(OC)c(OC)c1)C(C)Cc1ccc(OC)cc1 (stereo not given) | inactive | –
2 | C=CC(=O)OCCCCCCCCCC | inactive | –
3 | CC(CN=Cc1ccccc1O)N=Cc1ccccc1O (stereo not given) | inactive | –
4 | CC(C)C/C=C(\C=O)c1ccccc1 | inactive | –
5 | CC(COc1ccccc1)NC(C)C(O)c1ccc(O)cc1 (stereo not given) | inactive | –
6 | O=C(O)c1ccc2cc(O)ccc2c1 | inactive | –
7 | Cc1cc(C)c(C)c(O)c1 | inactive | –
8 | O=[N+]([O-])c1cccc(I)c1 | inactive | –
9 | CC(C)(C)NCC(O)COc1ccc(NC(=O)NC2CCCCC2)cc1 (stereo not given) | inactive | –
10 | CCc1ccc(C(=O)C(C)CN2CCCCC2)cc1 (stereo not given) | inactive | –
11 | O=Cc1ccc([N+](=O)[O-])cc1 | inactive | –
12 | CC(C)(C)c1cc(C=O)cc(C(C)(C)C)c1O | inactive | –
13 | Cc1ccc2c(Cl)cc(Cl)c(O)c2n1 | inactive | –
14 | Cc1ccc(Cl)c(OCC(O)CNC(C)(C)C)c1 (stereo not given) | inactive | –
15 | CC(Cc1ccccc1)(NC(=O)CN)c1ccccc1 (stereo not given) | inactive | –
16 | CCCC(=O)OCCC(C)C | inactive | –
17 | Nc1ccccc1Nc1ccccc1 | 43.8 µM (active) | –
18 | CC(C)(C)c1ccc(CCC=O)cc1 | inactive | –
19 | OCCc1ccncc1 | inactive | –
20 | CCOC(OCC)OCC | inactive | –

Row | Structure (SMILES) | Potency | ratio activity, negative = inhibition
21 | Cc1c(Cl)cccc1[N+](=O)[O-] | inactive | –
22 | CC(C)Cc1nccs1 | inactive | –
23 | O=C(OC1C[C@H]2CC[C@@H](C1)[N+]21CCCC1)C(O)(c1ccccc1)c1ccccc1 (stereo not given in full) | inactive | –
24 | CCC(=O)O[C@]1(C(=O)COC)[C@@H](C)C[C@H]2[C@@H]3CCC4=CC(=O)C=C[C@]4(C)C3(F)[C@@H](O)C[C@@]21C (stereo not given in full) | inactive | –
25 | O=C1OC(=O)C2CC=CCC12 (stereo not given) | inactive | –
26 | CC1=C(C)C(=O)C(C(CCCCCC(=O)O)c2ccccc2)=C(C)C1=O (stereo not given) | inactive | –
27 | C=CC(=O)NC(C)(C)C | inactive | –
28 | C=Cc1ccc(C=C)cc1 | inactive | –
29 | CC1(C)C(=O)NC(=O)N1CO | inactive | –
30 | CCC(C(=O)O)c1ccc(N2Cc3ccccc3C2=O)cc1 (stereo not given) | inactive | –
31 | O=P(c1ccccc1)(c1ccccc1)c1ccccc1 | inactive | –
32 | N#Cc1ccc(CC(=O)c2cccc(C(F)(F)F)c2)cc1 | inactive | –
33 | C=CC(C)CCC=C(C)C (stereo not given) | inactive | –
34 | COC=O | – | 0.629% [at 5.95 µM] (inactive)
35 | CC1(C)CC(=O)CC(C)(C)N1 | inactive | –
36 | Cc1nc(C)c(C)nc1C | inactive | –
37 | FC1(F)C(F)(F)C(F)(F)C2(F)C(F)(C1(F)F)C(F)(F)C(F)(F)C1(F)C(F)(F)C(F)(F)C(F)(F)C(F)(F)C12F (stereo not given) | inactive | –
38 | NC(=O)c1cc[n+](CC2=C(C(=O)[O-])N3C(=O)[C@@H](NC(=O)Cc4cccs4)[C@H]3SC2)cc1 | inactive | –
39 | CC(C)NC(=O)c1ccccc1N | inactive | –
40 | CC1=C(C)C(=O)C(CCCCC#CCCCC#CCO)=C(C)C1=O | 29.8 µM (active) | –
